High-throughput results (PubChem BioAssay)
FadD28 FP inh = M. tuberculosis FadD28 bisubstrate binding inhibition; FadD28 bisubstrate probe binding, fluorescence polarization; inhibition, % at 12.5 µM; 360,000 tested, 0.22% active; in the data active means inhibition above about 8.5%, passing the limit was not always enough; inconclusive means no clear call, values can overlap the other calls
Rv3671c protease = inhibits the M. tuberculosis serine protease Rv3671c; P9WHR9; inhibition, % at 5.96 µM; 320,000 tested, 0.048% active; AID 2606; in the data active means inhibition above about 38%;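 further: extracellular domain of Rv3671c used as enzyme; 0% = enzyme with DMSO and 100% = no enzyme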
Target sequence (P9WHR9 whole entry, looked up, the tested form may be a part): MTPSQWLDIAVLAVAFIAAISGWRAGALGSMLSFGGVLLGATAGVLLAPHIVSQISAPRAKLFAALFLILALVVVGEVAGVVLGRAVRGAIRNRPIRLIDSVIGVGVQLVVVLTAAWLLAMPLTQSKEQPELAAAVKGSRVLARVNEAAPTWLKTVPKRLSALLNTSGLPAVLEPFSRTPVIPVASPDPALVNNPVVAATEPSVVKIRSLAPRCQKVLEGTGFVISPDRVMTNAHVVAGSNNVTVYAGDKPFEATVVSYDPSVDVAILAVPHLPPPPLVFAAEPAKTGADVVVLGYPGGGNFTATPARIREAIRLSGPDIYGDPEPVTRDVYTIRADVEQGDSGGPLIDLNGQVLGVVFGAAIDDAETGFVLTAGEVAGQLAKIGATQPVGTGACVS
TcdB GH inh = blocks C. difficile toxin B glycohydrolase activity; P18177; TcdB glycohydrolase enzymatic assay, plate reader; inhibition, % at 9.99 µM; 350,000 tested, 0.24% active; AID 652162; in the data active means inhibition above about 10%
BioA inh = blocks M. tuberculosis BioA enzyme activity. purified M. tuberculosis BioA enzyme, plate reader. inhibition, % at 9.99 µM. 360,000 tested, 0.096% active; in the data active means inhibition above about 40%; inconclusive means no clear call, values can overlap the other calls
Mtb UGM inh = Mtb UDP-galactopyranose mutase inhibition | inhibition, % at 10 µM | purified UGM, fluorescence polarization probe displacement | P9WIQ1 | 320,000 tested, 0.06% active; in the data active means inhibition above about 10%, passing the limit was not always enough; inconclusive means no clear call, values can overlap the other calls
RecA splice inh = inhibitors of M. tuberculosis RecA intein splicing; inhibition, % (concentration not given with the values); 290,000 tested, 0.75% active; cell-free RecA intein splicing, fluorescence; in the data active means inhibition above about 30%; inconclusive means no clear call, values can overlap the other calls;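 further: 0% = vehicle wells and 100% = reference inhibitor control wells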
* hit, by the source's call; ? = inconclusive; nt = no result given. A selection: hits, their analogues and other compounds. The true share with any hit is near 0.9%.

SMILES	FadD28 FP inh	Rv3671c protease	TcdB GH inh	BioA inh	Mtb UGM inh	RecA splice inh
Cc1cc(SCC(=O)N/N=C/c2ccco2)nc2ccccc12	-1	1	14*	nt	2	2
CCCN1[C@@H]2c3ccc(-c4ccccc4F)c(=O)n3C[C@@H]2[C@@H](CO)[C@@H]1C(=O)N1CCN(C)CC1	nt	nt	0	-1	nt	nt
O=C(O)c1cc(O)c2c(c1)[C@@H]([C@H]1c3cc(C(=O)O)cc(O)c3C(=O)c3c(O[C@@H]4O[C@H](CO)[C@@H](O)[C@H](O)[C@H]4O)cccc31)c1cccc(OC3O[C@H](CO)[C@@H](O)[C@H](O)[C@H]3O)c1C2=O (stereo not given in full)	14*	75*	-39	1	-1	13
Cc1ccccc1-c1cnc2c(c1)C(=O)N([C@@H](C)CO)C[C@H](C)[C@@H](CN(C)Cc1ccncc1)O2	nt	nt	0	3	nt	nt
CN1CCN(C(=O)C[C@H]2C=C[C@@H](NS(=O)(=O)c3cccc(F)c3)[C@@H](CO)O2)CC1	nt	nt	-1	0	nt	nt
COc1ccc(/C=C/C(=O)N(C)Cc2cccs2)cc1S(=O)(=O)N1CCOCC1	26*	8	-1	0	0	0
O=C1c2c(O)cccc2C(C2OC(CO)[C@@H](O)[C@H](O)[C@H]2O)c2cc(CO)cc(O)c21 (stereo not given in full)	0	4	-2	1	0	nt
CCn1c(=S)[nH]c2c(=O)n(C)c(=O)n(C)c21	-2	nt	46*	0	nt	nt
Cc1noc(C)c1S(=O)(=O)Nc1ccc2c(c1)C(=O)N([C@@H](C)CO)C[C@@H](C)[C@@H](CN(C)S(=O)(=O)c1ccc(Cl)cc1)OCCCC[C@H](C)O2	nt	nt	1	-5	nt	nt
O=C(CNC1=NCCC1)c1ccc(Cl)cc1	-2	-7	nt	nt	-1	45*
CC(=O)Nc1n[nH]c(=S)s1	-3	nt	18*	nt	nt	nt
CC(C)(C)C(=O)C1=C(O)C(=O)N(c2ccccc2)C1c1ccccc1 (stereo not given)	0	0	22*	0	2	0
CC=Cc1ccc2n(c1=O)C[C@H]1[C@H](CO)[C@@H](C(=O)NCCC)[C@@H]2N1Cc1nccs1 (mixture of isomers)	nt	nt	0	1	nt	nt
O=C(C1CCOCC1)N1CC[C@@H]2[C@@H](CO)Nc3ccc(-c4ccc(F)cc4)cc3[C@@H]21	nt	nt	10*	15	nt	nt
COc1ccc2c3c([nH]c2c1)[C@H](CO)N(C(=O)c1cccnc1)CC31CCN(C(=O)CN(C)C)CC1	nt	nt	0	nt	nt	nt
Cc1ccc2c(c1)c1nnc(SCC(=O)Nc3cccc(Cl)c3C)nc1n2CC(=O)O	-6	-8	1	nt	-3	nt
C[C@H](CO)N1C[C@H](C)[C@H](CN(C)C(=O)c2cnccn2)Oc2ncc(-c3ccccc3F)cc2C1=O	nt	nt	0	0	nt	nt
Oc1ccc(/C=N/Nc2ncnc3nc[nH]c23)cc1	-1	9	10*	-1	-1	-5
CCS(=O)(=O)Nc1ccc2c(c1)C(=O)N(C)C[C@@H](OC)[C@@H](C)CN(C)[C@H](C)CO2	nt	nt	-2	-1	nt	nt
CCCCCCCCCCCCCCCC(O)C(N)CO (stereo not given)	49*	10	2	-2	-1	13
COC(=O)c1cc(C(=O)OC)n(Cc2ccc(F)cc2)c1C	-2	3	1	2	0	4
C[C@H](CO)N1C[C@H](C)[C@@H](CN(C)C(=O)NC2CCCCC2)Oc2ccc(NC(=O)Nc3cccc4ccccc34)cc2C1=O	nt	nt	nt	-2	nt	nt
N=C(N)c1ccc(N=Nc2c(O)ccc3c2[nH]c2ccccc23)cc1	1	nt	14*	nt	nt	nt
NS(=O)(=O)c1ccc(Nc2nc(-c3ccc(O)cc3)cs2)cc1	10*	12	nt	7	3	2
Cc1ccc(NC(=O)c2cc(NC(=O)c3ccccc3C(=O)O)ccc2N2CCCCC2)cc1	-10	2	-11	nt	1	6
SMILES	FadD28 FP inh	Rv3671c protease	TcdB GH inh	BioA inh	Mtb UGM inh	RecA splice inh
O=c1[nH]nc(Sc2ncnc3sccc23)n1CCc1ccccc1	-2	0	nt	0	1	31*
CN(C)/C=C(\C#N)C(=O)Nc1ccccc1	-5	8	0	nt	-6	3
COc1ccc(S(=O)(=O)Nc2ccc3c(c2)C(=O)N([C@H](C)CO)C[C@@H](C)[C@H](CN(C)C)OCCCC[C@H](C)O3)cc1	nt	nt	-2	0	nt	nt
C/C=C/c1ccc([C@H]2[C@@H](CO)N(C(=O)C3CCCC3)C23CN(C(=O)NC(C)C)C3)cc1	nt	nt	0	nt	nt	nt
COc1ccc(-c2[nH]nc3c2C(c2ccsc2)C(C#N)=C(N)O3)cc1 (stereo not given)	-1	-3	nt	2	2	71*
CCc1cn([C@H]2C[C@H](O)[C@@H](CO)O2)c(=O)[nH]c1=O	1	5	0	1	-2	0
CCOc1cc(/C=C2\CCCc3c2nc2ccccc2c3C(=O)O)ccc1OC	0	-14	nt	-11	44*	-11
COc1ccccc1S(=O)(=O)N[C@@H]1CC[C@@H](CC(=O)NCc2cccc(F)c2)O[C@H]1CO	nt	nt	0	-1	nt	nt
CCCC#Cc1ccc2c(c1)O[C@H](CN(C)Cc1ccc3c(c1)OCO3)[C@H](C)CN([C@@H](C)CO)S2(=O)=O	nt	nt	-1	-1	nt	nt
Nc1c(S(=O)(=O)O)cc(NC(=O)c2ccccc2)c2c1C(=O)c1ccccc1C2=O	26*	23	2	-1	1	13
O=C(O)c1ccc(-c2nnc(-c3ccccc3)o2)cc1	-1	-7	13*	-1	1	-1
O=C(O)c1ccc(/C=C2\SC(=S)N(NC(=O)c3ccccc3[N+](=O)[O-])C2=O)cc1	-2	nt	-2	0	2	-8
Cc1[nH]n(-c2ccccc2)c(=O)c1-c1ccccc1	1	-10	nt	1	1	-6
COc1ccc(/C=C2/NC(=O)N(CC(=O)Nc3cccc(C)c3)C2=O)cc1O	18*	-3	3	4	1	0
O=C(Nc1ccc(O)cc1)C1CCCN1S(=O)(=O)c1ccc(F)cc1 (stereo not given)	0	1	10*	-2	3	-1
C[C@@H](NC(=O)C[C@H]1C=C[C@@H](NC(=O)Nc2ccc3c(c2)OCO3)[C@H](CO)O1)c1ccccc1	nt	nt	0	-2	nt	nt
C[C@@H](O)C#Cc1ccc2c(c1)O[C@@H](CN(C)C(=O)c1ccccc1)[C@@H](C)CN([C@@H](C)CO)S2(=O)=O	nt	nt	0	3	nt	nt
CC(C)(C)c1[nH]nc2c1C(c1cccnc1)C(C#N)=C(N)O2 (stereo not given)	0	-6	-1	-2	-1	-2
Nc1nnc(SCCCOc2ccc(F)cc2)s1	13*	-5	2	-2	2	2
COc1ccc(NC(=O)CSc2ncnc3sc(C)cc23)cc1	-1	-3	0	0	5	nt
Cc1noc(C)c1NC(=O)Nc1ccc2c(c1)C(=O)N([C@H](C)CO)C[C@H](C)[C@H](CN(C)C(=O)CCCN(C)C)OCCCC[C@H](C)O2	nt	nt	-2	1	nt	nt
Oc1ccc(C[C@@H]2CNCCN2CCc2cc(C(F)(F)F)cc(C(F)(F)F)c2)cc1	-8	-2	0	0	3	-2
Cc1c(C#N)c(NC(=O)CCl)n(Cc2cccs2)c1C	0	4	-1	nt	-1	65*
CCN(Cc1ccc(OC)c(F)c1)C(=O)CCl	-1	1	0	nt	-1	49*
O=C1NC2=C(CCc3ccccc32)C(c2ccccc2)N1 (stereo not given)	-1	-36	3	-1	-1	47*
